In the library only some 4% were active in any assay of this set; here they are far more common.
HIF-2a block: HIF-2a reporter inhibitors, primary screen, luminescence, 786-0 RCC cells; inhibition, % at 18.8 µM; 786-0 RCC cells HIF-2a reporter, luciferase luminescence, overnight; hit rate 0.72% among 360,000; AID 624352, 2012;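 active = inhibition of the luminescence signal of 40% or more relative to plate controls, in a single-dose primary screen at 18.75 µM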
TWEAK Fn14 block: inhibitors of TWEAK-Fn14 signaling, primary screen, luciferase reporter cells, uHTS; TWEAK-stimulated Fn14 reporter cells, luciferase luminescence, 8 h; hit rate 2% among 360,000; inhibition, % at 10 µM; in the data active = inhibition above about 50%
MITF TRPM1 inh: inhibitors of MITF-dependent TRPM1 promoter reporter, primary screen, cell-based, SK-MEL-5, single point, luciferase. hit rate 0.83% among 330,000. inhibition, % at 12.5 µM. SK-MEL-5 TRPM1 promoter luciferase, 24 h;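 active = mean inhibition across replicates of 60% or more, whatever share of single replicates reaches that level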
Peg3 promoter: Peg3 promoter-driven luciferase inhibitors, primary screen, cell-based, HeLa, luciferase luminescence. hit rate 1.7% among 360,000. HeLa PEG-Prom luciferase reporter, overnight. inhibition, % at 20 µM;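 active = inhibition of at least 50% at 20 µM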
TROY signal inh: inhibitors of TROY-driven NF-kB signaling, primary screen, Q293 LMP1-TROYcd cells, NF-kB luciferase, uHTS | Q293 LMP1-TROYcd NF-kB luciferase reporter, 4 h | inhibition, % at 10 µM | hit rate 0.98% among 360,000;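 active = compounds whose plate-normalised and pattern-corrected inhibition of the luciferase reporter signal at the single screening dose is 50% or more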
EBV LMP1 NFkB: EBV LMP1-driven NF-kappaB luciferase reporter inhibitors, primary screen, cell-based, luminescence, single point; LMP1-induced NF-kappaB luciferase reporter cells; inhibition, % at 12.5 µM; hit rate 0.69% among 350,000; in the data active = inhibition above about 41%
A number is an active result; - = inactive; . = not tested or not shown.

SMILES	HIF-2a block	TWEAK Fn14 block	MITF TRPM1 inh	Peg3 promoter	TROY signal inh	EBV LMP1 NFkB
CC(C)n1cc(CN2CCCC(CO)(Cc3cccc(Cl)c3)C2)cn1 (stereo not given)	-	-	-	-	50.9	-
CCOc1ccc(NC(=O)NNC(=O)c2cc3ccccc3cc2O)cc1	-	55	-	-	52	-
CCn1c(C)c(C)c2cc(C(=O)Nc3cccc(Cl)c3)ccc21	-	-	-	-	-	52.9
CC(=NNc1nc2ccccc2o1)c1ncccn1	-	103	-	-	-	58
CCOCCCNc1ccc(N2C(=O)CCCC2=O)cc1[N+](=O)[O-]	-	-	-	-	-	-
COc1cc(-c2c(CCO)sc3ccccc23)cc(OC)c1OC	-	-	.	.	-	.
COc1cc(C(=O)OCC(=O)c2cc(C)n(CC3CCCO3)c2C)cc(OC)c1C (stereo not given)	-	-	-	-	-	-
Cc1ccc(C(C(=O)NCc2ccccc2)N(Cc2cccs2)C(=O)c2ccc3c(c2)OCCO3)cc1 (stereo not given)	-	54	-	63	-	-
CCOCCCNC(=O)Cn1cnc2c(cnn2-c2ccc(C)c(C)c2)c1=O	-	108	-	-	-	-
COc1cc(C(O)c2nc(-c3cccs3)cs2)ccc1F (stereo not given)	-	-	.	-	-	.
CCCCNC(=O)C1C(c2ccc(C(F)(F)F)cc2)=Nc2ccccc2N1C(=O)c1ccc2nc(C)[nH]c2c1 (stereo not given)	-	.	.	.	.	.
O=c1ccc2ccc(OCc3ccccc3)cc2o1	-	-	-	-	-	-
O=C1/C(=C/c2cccc(Br)c2)SC(=S)N1CCC(=O)N(CCO)c1ccccc1	-	86	-	56	-	-
CCOc1ccc(S(=O)(=O)N2CCC(C(=O)NC3CCCC3)CC2)cc1	-	-	-	-	-	-
C=CCn1c(C)cc(C(=O)COC(=O)COc2ccccc2C#N)c1C	-	-	-	-	-	-
NS(=O)(=O)c1ccc2nc(-c3ccccc3)c(-c3ccccc3)nc2c1	-	-	-	-	-	-
CNc1ccc(Br)cc(C(=O)/C=C/c2ccc(OC)cc2OC)c1=O	-	-	-	-	-	-
CCOc1ccccc1NC(=O)CN1C(=O)COc2ccc(C)cc21	-	-	-	-	-	-
CC(Oc1ccc(Br)cc1)C(=O)Nc1nc(-c2ccccn2)cs1 (stereo not given)	-	-	67.2	-	61.2	-
CN1CCN(C(=O)CCN2C(=O)/C(=C/c3cccc(Br)c3)SC2=S)CC1	-	-	-	77	-	-
COc1ccc(CN2CCN(Cc3ccc4ccccc4c3)CC2)cc1OC	-	-	-	-	-	-
O=C(O)c1ccc(N=c2oc3cc(O)ccc3cc2C(=O)NCc2ccccc2)cc1	-	-	-	-	-	-
COC(CN(C)C(=O)c1cn(C)c2ccc(S(=O)(=O)N(C)C3CCCCC3)cc2c1=O)OC	-	-	-	-	-	-
CN(C(=O)/C=C/c1cnc2ccccc2c1)C1CCCCC1	-	52.4	-	-	-	-
CC(C)Nc1ncnc2c1ncn2[C@H]1CN(Cc2cccnc2)C[C@@H](CO)O1	-	-	.	-	-	.
SMILES	HIF-2a block	TWEAK Fn14 block	MITF TRPM1 inh	Peg3 promoter	TROY signal inh	EBV LMP1 NFkB
COc1ccc(-c2csc(NC(=O)C3CC(=O)N(Cc4ccccc4)C3)n2)cc1OC (stereo not given)	-	89	-	-	-	-
O=C(Nc1ccccc1)c1cc2ccccc2c(=O)s1	-	58	-	-	-	-
C/C(=N\NC(=O)C(=O)Nc1cccc(Cl)c1C)c1ccncc1	-	-	-	-	-	-
N/C(=N\OC(=O)c1ccccc1F)c1cccc([N+](=O)[O-])c1	-	-	.	-	-	-
COc1cccc(-c2cnc3c(NC=O)cc(-c4ccc(O)c(OC)c4)cn23)c1	-	-	.	69	-	.
COc1ccc2cc(CN(CC3CCCO3)C(=O)Nc3ccccc3OC)c(=O)[nH]c2c1 (stereo not given)	-	-	-	-	-	49
CCN(C(=O)COc1ccc(F)cc1Br)c1c(N)n(Cc2ccccc2)c(=O)[nH]c1=O	-	-	-	-	-	-
CC(C)c1ccc2oc(-c3cc(N)ccc3O)nc2c1	-	81.2	-	-	69.0	-
C=CCNc1nnc(SCC(=O)N2CCC(C(N)=O)CC2)s1	-	-	-	-	-	-
O=C(CN1C(=O)NC2(CCCCCCC2)C1=O)NCc1ccccc1	-	-	-	-	-	-
O=S(=O)(Cc1ccccc1)N(O)c1ccccc1	-	-	-	-	-	-
CN(C)c1ccc(/C=N/n2ncc3ccccc32)cc1	-	54	-	-	-	-
COc1cccc(C(=O)Nc2ccc3ccccc3c2)c1	-	63.4	-	-	-	-
Cc1cc(C)c2c(c1)/C(=C/C(=O)c1ccc(Br)s1)C(=O)N2	-	-	-	52	-	-
CC(C)(C)C(=O)NC(NC(=S)Nc1sc2c(c1C#N)CCCC2)C(Cl)(Cl)Cl (stereo not given)	-	-	-	-	58.9	-
CC(=O)N1CCN(C(=O)c2ccc(Cl)c(S(=O)(=O)N3CCc4ccccc43)c2)CC1	-	-	.	-	-	-
Fc1ccc(-c2nc3ccccc3c3nc4ccccc4n23)cc1	-	58.0	-	-	-	-
COc1ccccc1NS(=O)(=O)c1cc(C(=O)N2CCCC2)ccc1F	-	-	-	-	-	-
CCOC(=O)/C(=C/c1ccc(N2CCC(c3ccccc3)=N2)cc1)C(C)=O	-	-	-	-	-	94
OC(CN1CCCCC1)Cn1c2ccc(Cl)cc2c2cc(Cl)ccc21 (stereo not given)	-	-	-	103.9	-	-
Cc1ccsc1-c1nc(C(N)=O)c2[nH]c(=O)n(-c3ccc(Cl)cc3)c2n1	-	-	-	76.2	-	-
CC(C)(C)OC(=O)N(CCc1ccccc1)Cc1cccc(OCc2cccc(NC(=O)C3CCCC3)c2)c1	-	-	-	-	-	-
CCN1c2ccccc2NC2C1C(C(C)=O)C(=O)N2c1ccc(Cl)cc1 (stereo not given)	-	-	64.5	-	-	-
Cc1ccc(N=C/C(C(=O)C(F)(F)F)=C(\O)c2cccs2)cc1	-	83	-	-	-	-
O=C(c1ccncc1)N1N=C(c2ccc(Br)cc2)CC1c1ccccc1O (stereo not given)	-	-	-	-	-	-
CCC(=O)Nc1cccc(-c2nc3ccc(C)cc3o2)c1	-	-	-	-	-	-
C/C(=N\NC(=S)NC1CCCCC1)c1ccccc1	-	-	-	-	54.1	-
COc1ccc2nc(NN=C(C)c3ccccn3)cc(C)c2c1	-	-	77	-	-	79
O=C(NCCS(=O)(=O)N1CCN(c2ccccc2)CC1)C1CCCC1	-	-	-	-	-	-
CN(Cc1cn(C)nc1-c1ccc(Oc2ccccc2)cc1)Cc1cnc2ccccn12	-	77	-	-	-	-

From PubChem BioAssay
